Data reported in PubChem BioAssay AID624069 (Southern Research Specialized Biocontainment Screening …, 2012).
Calls of active or inactive are those of the source. No rule for the calls is given here.

experiment: viability of Vero 76 cells – cell-based, set 5, cytotoxicity control, dose response (AID 624069); settings: Vero 76 cells cytotoxicity; series mostly up to 25 µM; viability: at the top concentration

Compound	viability
CCN1CCN(Cc2nc3ccc([N+](=O)[O-])cc3c(=O)n2-c2ccc(F)cc2)CC1	98% (inactive)
CCN1CCN(Cc2nc3ccccc3c(=O)n2-c2ccccc2F)CC1	95.1% (inactive)
CCN1CCN(Cc2nc3ccc(C(F)(F)F)cc3c(=O)n2-c2ccccc2F)CC1	94.5% (inactive)
CCN1CCN(Cc2nc3ccc([N+](=O)[O-])cc3c(=O)n2-c2ccccc2)CC1	91.7% (inactive)
CN1CCN(Cc2nc3ccc([N+](=O)[O-])cc3c(=O)n2-c2ccccc2F)CC1	101% (inactive)
CC(C)(C)OC(=O)N1CCN(Cc2nc3ccc([N+](=O)[O-])cc3c(=O)n2-c2ccccc2F)CC1	98.8% (inactive)
CCN1CCN(Cc2nc3ccc([N+](=O)[O-])cc3c(=O)n2-c2cccc(F)c2)CC1	90.7% (inactive)
O=c1c2cc([N+](=O)[O-])ccc2nc(CN2CCNCC2)n1-c1ccccc1F	89.6% (inactive)
O=C(NCc1ccco1)C1CCN(C(=O)c2cc3sccc3n2Cc2ccc(F)cc2)CC1	74.5% (inactive)
CCN1CCN(Cc2nc3ccc([N+](=O)[O-])cc3c(=O)n2-c2ccccc2F)CC1	93.1% (inactive)
